Data from PubChem BioAssay (Tox21).
Where “and” joins values, the source holds several entries; their conditions need not be identical. Equal values may be shown once. Results filed as inconclusive are left out. Some compounds were tested as several samples or in several runs, with calls that do not always agree. Calls of active or inactive are those of the source. Calls follow the shape of the dose curve; as a rule, active = well fitted curve in the direction sought with a large enough effect in the repeat runs; inconclusive = weak or mixed curves; inactive = no such curve, though single readings can be large; an effect the other way counts as inactive or inconclusive.

experiment: qHTS assay to identify small molecule agonists of the RXR signaling pathway - cell viability counter screen (AID 1159529); conditions: RXR-alpha-bla HEK293T viability, CellTiter-Glo, 16 h; series mostly up to 76.8 µM; activity change, negative = cytotoxicity: at the top concentration; also: nearly all actives have a fitted effect of over 50% in size;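 as to activity change, negative = cytotoxicity: HEK 293T cells carrying an RXR-alpha UAS beta-lactamase reporter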
In short: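 Tox21 10K compounds were tested for cytotoxicity against GeneBLAzer RXR-alpha HEK 293T cells grown in 2% charcoal-stripped FBS. Exposure lasted 16 hr at 37 C, 5% CO2; viability read by CellTiter-Glo luminescence.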
% is scaled to controls: 0 for no effect and ±100 for the full control effect; potency is read from the fitted curve at half-maximal effect.

| Structure (SMILES) | activity change, negative = cytotoxicity | Potency |
| --- | --- | --- |
| CCCC(=O)OCOC(=O)C1=C(C)NC(C)=C(C(=O)OC)C1c1cccc(Cl)c1Cl (stereo not drawn) | -15% [at 35.3 µM] (inactive) |  |
| CN1CCC[C@@H]1CCO[C@](C)(c1ccccc1)c1ccc(Cl)cc1 |  | 8.49 µM (active) |
| CC(=O)CC(=O)Nc1ccc(S(=O)(=O)O)cc1 | 12.6% (inactive) |  |
| c1ccc(C(O[C@@H]2CCCN(CCc3ccc4c(c3)OCO4)C2)c2ccccc2)cc1 | -8.36% (inactive) |  |
| CC1=Nc2ccccc2C1(C)C | 0.527% (inactive) |  |
| OCC(F)(F)F | -15.2% (inactive) |  |
| CCCCCCCCCCCCCCCC[N+](C)(C)CC |  | 8.74 µM (active) and 10.7 µM (active) |
| NC(=O)c1cccc([N+](=O)[O-])c1 | 12.6% (inactive) |  |
| CN(C)C(=O)COC(=O)Cc1ccc(OC(=O)c2ccc(N=C(N)N)cc2)cc1 | 14.1% [at 35.3 µM] (inactive) |  |
| Cc1nc(-c2ccc(Cl)cc2)oc1COC(C)(C)C(=O)O | 8.67% [at 35.3 µM] (inactive) |  |
| OC1CCCc2ccccc21 (stereo not drawn) | 1.73% (inactive) |  |
| O=C(O)c1cc(-c2ccc(F)cc2F)ccc1O | -11.4% [at 35.3 µM] (inactive) |  |
| Nc1nc(N)nc(-c2cc(Cl)ccc2Cl)n1 | 5.32% [at 35.3 µM] (inactive) |  |
| CCC(C)(CCC(C)C)C(=O)[O][Sn]([CH3])([CH3])[O]C(=O)C(C)(CC)CCC(C)C (stereo not drawn) | -2.24% (inactive) |  |
| CC(C)OC(=O)C(O)(CC(=O)O)CC(=O)O | -3.48% (inactive) |  |
| Clc1sc(Cl)c(Cl)c1Cl | 1.91% (inactive) |  |
| CCC(COC(=O)CCS)(COC(=O)CCS)COC(=O)CCS | 0.269% (inactive) |  |
| Cc1ccc(O)c(O)c1 | -13.9% (inactive) |  |
| CN1CCN(Cc2cc(-c3ccc4[nH]c(=O)oc4c3)co2)[C@@H](c2ccc(F)cc2)C1 | -7.18% (inactive) |  |

| Structure (SMILES) | activity change, negative = cytotoxicity | Potency |
| --- | --- | --- |
| S=C([S-])NCCNC(=S)[S-].S=C([S-])NCCNC(=S)[S-].[Mn+2].[Zn+2] | -7.8% [at 35.3 µM] (inactive) |  |
| COc1cc(S(=O)(=O)O)c(C)cc1N=Nc1c(O)ccc2cc(S(=O)(=O)O)ccc12 | -0.51% (inactive) |  |
| O=C(O)[C@H](O)[C@@H](O)[C@H](O[C@@H]1O[C@H](CO)[C@H](O)[C@H](O)[C@H]1O)[C@H](O)CO | 2.08% [at 35.3 µM] (inactive) |  |
| O=[N+]([O-])c1cccc(C(F)(F)F)c1 | 4.11% (inactive) |  |
| COC(=O)C1=C(C)NC(C)=C(C(=O)OCCN2CCN(C(c3ccccc3)c3ccccc3)CC2)C1c1cccc([N+](=O)[O-])c1 (stereo not drawn) | -20.3% [at 35.3 µM] (inactive) |  |
| C[Si](Cl)(c1ccccc1)c1ccccc1 | -15.6% (inactive) |  |
| CCCCCCCCCCOC(=O)c1ccccc1C(=O)OCCCCCCCC | -4.2% (inactive) |  |
| c1ccsc1 | 11.2% (inactive) |  |
| CC1(C)[C@@H](O)CC[C@]2(C)[C@H]3C(=O)C=C4[C@@H]5C[C@@](C)(C(=O)O)CC[C@]5(C)CC[C@@]4(C)[C@]3(C)CC[C@@H]12 | 1.04% (inactive) |  |
| Nc1cc(Cl)c(O)c(Cl)c1 | -12.2% (inactive) |  |
| O=C1c2ccccc2C(=O)N1SC1CCCCC1 |  | 48.9 µM (active) and 49 µM (active) |
| CCCCCCCC/C=C\CCCCCCCCN | -1.48% [at 35.3 µM] (inactive) |  |
| CCCCCCCCCCCCCC[N+](C)(C)Cc1ccccc1 |  | 7.03 µM (active) and 5.35 µM (active) and 2.51 mM (active) |
| COc1cccc(OC)c1C(=O)O | 8.02% (inactive) |  |
| CCCC1CCC(=O)CC1 | 0.226% (inactive) |  |
| [Cu+] | -17.3% (inactive) |  |
| Cc1cccc(C)c1NC(=O)c1ccc(N)cc1 | -7.19% [at 35.3 µM] (inactive) |  |
| Nc1nc(-c2ccccc2)cs1 | -7.54% (inactive) |  |

experiment: qHTS assay to identify small molecule antagonists of the retinoid acid receptor (RAR) signaling pathway - cell viability counter screen (AID 1159551); conditions: C3RL4 cells viability, ATP luminescence (CellTiter-Glo), 6 h; series mostly up to 92.4 µM; activity change, negative = cytotoxicity: at the top concentration; also: nearly all actives have a fitted effect of over 35% in size
In short: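 Seed C3RL4 cells; next day add compound, then retinol to 1 uM final; incubate 6 h at 37 C; add CellTiter-Glo; read luminescence after 30 min at RT.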

| Structure (SMILES) | activity change, negative = cytotoxicity | Potency |
| --- | --- | --- |
| CCCC(=O)OCOC(=O)C1=C(C)NC(C)=C(C(=O)OC)C1c1cccc(Cl)c1Cl (stereo not drawn) | 4.31% [at 42.5 µM] (inactive) |  |
| CN1CCC[C@@H]1CCO[C@](C)(c1ccccc1)c1ccc(Cl)cc1 | -1.56% [at 42.5 µM] (inactive) |  |
| CC(=O)CC(=O)Nc1ccc(S(=O)(=O)O)cc1 | 2.04% (inactive) |  |
| c1ccc(C(O[C@@H]2CCCN(CCc3ccc4c(c3)OCO4)C2)c2ccccc2)cc1 | -5.02% (inactive) |  |
| OCC(F)(F)F | -0.81% (inactive) |  |
| CCCCCCCCCCCCCCCC[N+](C)(C)CC |  | 61.3 µM (active) |
| NC(=O)c1cccc([N+](=O)[O-])c1 | 4.02% (inactive) |  |
| CN(C)C(=O)COC(=O)Cc1ccc(OC(=O)c2ccc(N=C(N)N)cc2)cc1 | -0.435% [at 42.5 µM] (inactive) |  |
| Cc1nc(-c2ccc(Cl)cc2)oc1COC(C)(C)C(=O)O | 0.423% [at 42.5 µM] (inactive) |  |
| OC1CCCc2ccccc21 (stereo not drawn) | -0.229% (inactive) |  |
| Nc1nc(N)nc(-c2cc(Cl)ccc2Cl)n1 | 3.01% [at 42.5 µM] (inactive) |  |
| CC(C)OC(=O)C(O)(CC(=O)O)CC(=O)O | 0.673% (inactive) |  |
| Clc1sc(Cl)c(Cl)c1Cl | -0.0282% (inactive) |  |
| CCC(COC(=O)CCS)(COC(=O)CCS)COC(=O)CCS | -0.675% (inactive) |  |
| CN1CCN(Cc2cc(-c3ccc4[nH]c(=O)oc4c3)co2)[C@@H](c2ccc(F)cc2)C1 | -5.18% (inactive) |  |
| O=C(O)[C@H](O)[C@@H](O)[C@H](O[C@@H]1O[C@H](CO)[C@H](O)[C@H](O)[C@H]1O)[C@H](O)CO | -1.04% [at 42.5 µM] (inactive) |  |
| O=[N+]([O-])c1cccc(C(F)(F)F)c1 | 1.49% (inactive) |  |
| COC(=O)C1=C(C)NC(C)=C(C(=O)OCCN2CCN(C(c3ccccc3)c3ccccc3)CC2)C1c1cccc([N+](=O)[O-])c1 (stereo not drawn) | -3.09% [at 42.5 µM] (inactive) |  |
| CCCCCCCCCCOC(=O)c1ccccc1C(=O)OCCCCCCCC | 1.8% (inactive) |  |
| c1ccsc1 | -1.12% (inactive) |  |
| Nc1cc(Cl)c(O)c(Cl)c1 | -0.434% (inactive) |  |
| O=C1c2ccccc2C(=O)N1SC1CCCCC1 |  | inactive |
| CCCCCCCCCCCCCC[N+](C)(C)Cc1ccccc1 |  | 69.6 µM (active) and 29.8 µM (active) and inactive |
| CCCC1CCC(=O)CC1 | -1.51% (inactive) |  |
| [Cu+] | -2.95% (inactive) |  |
| Cc1cccc(C)c1NC(=O)c1ccc(N)cc1 | -0.842% [at 42.5 µM] (inactive) |  |
